From PMC7862700, “An all-to-all approach to the identification of sequence-specific readers for epigenetic DNA modifications on cytosine”

Columns and labels:
Assay in all cases: DAPPL (digital affinity profiling via proximity ligation, sequencing); 10 mM Tris-HCl pH 7.5, 50 mM NaCl, 1 mM DTT, 4% glycerol, room temperature, 30 min; GST-TFs on glutathione beads, 16-mer random dsDNA library, 0.1% formaldehyde crosslink after washing; high values mean tight binding
Settings in all cases: protein: recombinant; tags: N-terminal GST; dsDNA, one strand shown
[1] = molecular target: T1, FLI1 (Homo sapiens, UniProt Q01543 1-452)
T1 sequence: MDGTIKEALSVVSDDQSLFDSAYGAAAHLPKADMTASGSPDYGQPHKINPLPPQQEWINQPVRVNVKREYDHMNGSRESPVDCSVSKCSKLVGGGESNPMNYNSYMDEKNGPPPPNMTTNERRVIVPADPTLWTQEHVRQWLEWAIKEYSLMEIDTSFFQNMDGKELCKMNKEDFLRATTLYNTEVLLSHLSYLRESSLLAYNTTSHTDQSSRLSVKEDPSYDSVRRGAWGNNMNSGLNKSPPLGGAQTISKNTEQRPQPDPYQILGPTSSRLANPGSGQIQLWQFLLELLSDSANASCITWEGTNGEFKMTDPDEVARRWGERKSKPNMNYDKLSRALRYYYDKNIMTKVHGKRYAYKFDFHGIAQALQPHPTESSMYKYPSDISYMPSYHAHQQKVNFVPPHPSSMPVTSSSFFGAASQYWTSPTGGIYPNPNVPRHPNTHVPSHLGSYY
How it was run: (§1)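 Human transcription factors were made in yeast as GST fusions, captured on glutathione beads and barcoded with DNA. With a tag-only sample included, the pool was incubated with 200 nmole of a random double-stranded 16-mer DNA library in Tris/NaCl/DTT/glycerol buffer at room temperature for 30 min, then crosslinked with 0.1% formaldehyde after washing, ligated by proximity, amplified and sequenced. For binding signal, each hexamer's read frequency for a factor is divided by its frequency for the tag-only sample.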

[2] = molecular target: T2, ELK1 (Homo sapiens, UniProt P19419 1-428)
T2 sequence: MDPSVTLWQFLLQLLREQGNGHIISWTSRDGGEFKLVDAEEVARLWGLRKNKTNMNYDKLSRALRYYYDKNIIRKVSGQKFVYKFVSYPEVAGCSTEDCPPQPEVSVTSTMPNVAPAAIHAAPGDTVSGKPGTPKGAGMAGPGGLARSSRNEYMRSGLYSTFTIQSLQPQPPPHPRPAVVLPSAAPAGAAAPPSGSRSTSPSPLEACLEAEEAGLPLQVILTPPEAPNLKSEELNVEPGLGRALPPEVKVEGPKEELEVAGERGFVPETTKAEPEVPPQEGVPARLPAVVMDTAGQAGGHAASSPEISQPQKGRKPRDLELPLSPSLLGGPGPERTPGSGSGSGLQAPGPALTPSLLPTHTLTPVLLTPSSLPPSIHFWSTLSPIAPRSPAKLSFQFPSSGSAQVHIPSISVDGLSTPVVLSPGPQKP
How it was run: as §1

[3] = molecular target: T3, GABPA (Homo sapiens, UniProt Q06546 1-454)
T3 sequence: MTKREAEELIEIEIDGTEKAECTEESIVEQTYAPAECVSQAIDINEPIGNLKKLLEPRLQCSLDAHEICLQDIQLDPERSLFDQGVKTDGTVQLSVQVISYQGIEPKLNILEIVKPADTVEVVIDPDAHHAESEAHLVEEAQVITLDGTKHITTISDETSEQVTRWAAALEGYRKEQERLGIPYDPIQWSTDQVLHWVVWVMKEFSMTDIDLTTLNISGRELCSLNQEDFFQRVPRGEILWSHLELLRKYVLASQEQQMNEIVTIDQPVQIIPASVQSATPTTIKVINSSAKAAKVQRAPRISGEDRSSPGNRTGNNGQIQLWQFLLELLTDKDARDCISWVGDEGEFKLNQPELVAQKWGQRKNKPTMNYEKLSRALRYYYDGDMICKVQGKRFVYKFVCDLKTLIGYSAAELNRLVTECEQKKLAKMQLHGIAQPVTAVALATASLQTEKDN
How it was run: as §1

[4] = molecular target: T4, ERG (Homo sapiens, UniProt P11308 1-479)
T4 sequence: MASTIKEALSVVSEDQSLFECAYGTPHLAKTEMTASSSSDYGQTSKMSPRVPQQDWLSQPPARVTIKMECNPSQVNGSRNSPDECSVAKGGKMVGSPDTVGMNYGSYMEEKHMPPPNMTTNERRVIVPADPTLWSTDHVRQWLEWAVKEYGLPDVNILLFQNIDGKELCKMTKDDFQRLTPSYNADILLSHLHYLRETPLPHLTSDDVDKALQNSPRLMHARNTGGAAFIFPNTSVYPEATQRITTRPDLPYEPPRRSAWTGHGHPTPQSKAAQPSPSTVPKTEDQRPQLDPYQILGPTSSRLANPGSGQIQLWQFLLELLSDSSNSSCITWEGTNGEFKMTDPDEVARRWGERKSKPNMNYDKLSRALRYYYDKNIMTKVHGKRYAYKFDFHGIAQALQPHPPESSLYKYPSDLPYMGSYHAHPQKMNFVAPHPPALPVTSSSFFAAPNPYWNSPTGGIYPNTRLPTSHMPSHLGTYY
How it was run: as §1

[5] = molecular target: ELF1 (Homo sapiens, UniProt P32519 1-619)
How it was run: as §1

[6] = molecular target: T5, EHF (Homo sapiens, UniProt Q9NZC4 1-300)
T5 sequence: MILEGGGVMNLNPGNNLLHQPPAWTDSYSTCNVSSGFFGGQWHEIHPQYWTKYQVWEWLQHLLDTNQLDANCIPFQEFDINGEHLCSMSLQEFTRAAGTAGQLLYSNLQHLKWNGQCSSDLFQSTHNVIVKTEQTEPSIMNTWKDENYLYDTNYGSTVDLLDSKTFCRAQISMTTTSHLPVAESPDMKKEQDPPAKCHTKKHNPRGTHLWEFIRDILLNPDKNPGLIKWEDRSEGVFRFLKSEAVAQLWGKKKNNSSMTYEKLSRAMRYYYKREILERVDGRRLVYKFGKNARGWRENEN
How it was run: as §1

[7] = molecular target: SPI1 (Homo sapiens, UniProt P17947 1-270)
How it was run: as §1

[8] = molecular target: SPIB (Homo sapiens, UniProt Q01892 1-262)
How it was run: as §1

[9] = molecular target: T6, ELK3 (Homo sapiens, UniProt P41970 1-407)
T6 sequence: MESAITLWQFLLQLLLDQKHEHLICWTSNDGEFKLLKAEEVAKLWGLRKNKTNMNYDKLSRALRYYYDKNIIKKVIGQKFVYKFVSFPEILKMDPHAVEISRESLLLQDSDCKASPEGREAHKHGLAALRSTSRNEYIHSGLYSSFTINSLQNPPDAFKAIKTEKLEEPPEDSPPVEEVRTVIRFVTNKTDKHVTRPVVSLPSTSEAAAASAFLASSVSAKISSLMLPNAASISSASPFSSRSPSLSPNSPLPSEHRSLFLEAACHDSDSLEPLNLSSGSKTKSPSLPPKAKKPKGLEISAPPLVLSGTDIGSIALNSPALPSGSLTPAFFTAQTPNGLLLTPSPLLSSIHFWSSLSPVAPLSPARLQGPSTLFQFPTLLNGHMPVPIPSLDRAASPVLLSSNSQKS
How it was run: as §1

[10] = molecular target: ETV5 (Homo sapiens, UniProt P41161 1-510)
How it was run: as §1

[11] = molecular target: T7, SPIC (Homo sapiens, UniProt Q8N5J4 1-248)
T7 sequence: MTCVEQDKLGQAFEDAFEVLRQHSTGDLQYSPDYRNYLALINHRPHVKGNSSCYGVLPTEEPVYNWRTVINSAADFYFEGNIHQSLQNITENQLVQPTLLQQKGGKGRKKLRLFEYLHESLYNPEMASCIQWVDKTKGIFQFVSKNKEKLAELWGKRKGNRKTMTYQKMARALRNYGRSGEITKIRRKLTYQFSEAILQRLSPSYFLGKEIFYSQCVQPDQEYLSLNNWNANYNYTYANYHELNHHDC
How it was run: as §1

[12] = molecular target: ELF4 (Homo sapiens, UniProt Q99607 1-663)
How it was run: as §1

[13] = molecular target: T8, ELK4 (Homo sapiens, UniProt P28324-2 1-405)
T8 sequence: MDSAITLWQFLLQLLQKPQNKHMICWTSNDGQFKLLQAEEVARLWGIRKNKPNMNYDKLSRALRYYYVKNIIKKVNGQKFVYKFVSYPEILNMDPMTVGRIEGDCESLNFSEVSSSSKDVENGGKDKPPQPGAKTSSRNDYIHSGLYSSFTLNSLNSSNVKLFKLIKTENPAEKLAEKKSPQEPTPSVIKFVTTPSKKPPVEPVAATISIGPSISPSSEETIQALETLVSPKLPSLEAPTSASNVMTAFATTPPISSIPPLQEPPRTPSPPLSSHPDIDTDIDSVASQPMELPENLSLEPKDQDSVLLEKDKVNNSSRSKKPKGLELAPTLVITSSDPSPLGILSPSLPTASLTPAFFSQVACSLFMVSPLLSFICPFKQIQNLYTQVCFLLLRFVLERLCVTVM
How it was run: as §1

[14] = molecular target: T9, ETV2 (Homo sapiens, UniProt O00321 1-342)
T9 sequence: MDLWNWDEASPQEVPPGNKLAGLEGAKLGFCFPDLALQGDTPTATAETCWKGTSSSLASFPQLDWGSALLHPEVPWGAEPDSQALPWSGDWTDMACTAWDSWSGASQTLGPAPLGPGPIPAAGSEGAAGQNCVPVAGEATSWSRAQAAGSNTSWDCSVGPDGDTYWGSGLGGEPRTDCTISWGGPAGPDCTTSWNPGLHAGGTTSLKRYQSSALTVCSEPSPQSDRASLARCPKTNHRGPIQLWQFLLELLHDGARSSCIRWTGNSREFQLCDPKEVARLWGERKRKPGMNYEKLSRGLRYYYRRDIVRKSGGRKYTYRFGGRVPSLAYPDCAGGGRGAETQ
How it was run: as §1

[15] = molecular target: T10, ELF3 (Homo sapiens, UniProt P78545 1-371)
T10 sequence: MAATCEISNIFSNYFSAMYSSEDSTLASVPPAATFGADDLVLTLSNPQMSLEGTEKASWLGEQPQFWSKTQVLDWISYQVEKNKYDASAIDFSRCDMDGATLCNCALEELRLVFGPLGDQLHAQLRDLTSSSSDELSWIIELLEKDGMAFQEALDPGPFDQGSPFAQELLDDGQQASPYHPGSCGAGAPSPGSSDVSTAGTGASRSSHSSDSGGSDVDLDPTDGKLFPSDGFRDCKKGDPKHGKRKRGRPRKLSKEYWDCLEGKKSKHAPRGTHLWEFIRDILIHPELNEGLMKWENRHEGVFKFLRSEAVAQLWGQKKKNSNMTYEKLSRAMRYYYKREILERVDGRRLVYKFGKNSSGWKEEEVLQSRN
How it was run: as §1

[16] = molecular target: CRX (Homo sapiens, UniProt O43186 1-299)
How it was run: as §1

[17] = molecular target: ETV1 (Homo sapiens, UniProt P50549 1-477)
How it was run: as §1

[18] = molecular target: T11, FEV (Homo sapiens, UniProt Q99581 1-238)
T11 sequence: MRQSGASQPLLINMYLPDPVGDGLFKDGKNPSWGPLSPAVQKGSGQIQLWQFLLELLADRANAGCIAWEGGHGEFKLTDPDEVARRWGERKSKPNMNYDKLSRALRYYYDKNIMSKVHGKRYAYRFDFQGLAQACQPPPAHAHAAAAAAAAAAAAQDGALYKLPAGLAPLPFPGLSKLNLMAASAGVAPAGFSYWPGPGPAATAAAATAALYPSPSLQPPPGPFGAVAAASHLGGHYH
How it was run: as §1

SPIB, sequence (Q01892 whole entry): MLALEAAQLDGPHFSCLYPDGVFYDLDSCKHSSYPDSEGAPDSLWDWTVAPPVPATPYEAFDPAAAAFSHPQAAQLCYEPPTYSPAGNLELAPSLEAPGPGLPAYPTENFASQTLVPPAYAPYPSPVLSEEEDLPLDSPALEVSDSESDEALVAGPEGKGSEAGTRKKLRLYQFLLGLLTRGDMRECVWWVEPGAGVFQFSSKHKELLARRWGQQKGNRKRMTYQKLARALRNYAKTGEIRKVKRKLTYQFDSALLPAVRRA
ELF1, sequence (P32519 whole entry): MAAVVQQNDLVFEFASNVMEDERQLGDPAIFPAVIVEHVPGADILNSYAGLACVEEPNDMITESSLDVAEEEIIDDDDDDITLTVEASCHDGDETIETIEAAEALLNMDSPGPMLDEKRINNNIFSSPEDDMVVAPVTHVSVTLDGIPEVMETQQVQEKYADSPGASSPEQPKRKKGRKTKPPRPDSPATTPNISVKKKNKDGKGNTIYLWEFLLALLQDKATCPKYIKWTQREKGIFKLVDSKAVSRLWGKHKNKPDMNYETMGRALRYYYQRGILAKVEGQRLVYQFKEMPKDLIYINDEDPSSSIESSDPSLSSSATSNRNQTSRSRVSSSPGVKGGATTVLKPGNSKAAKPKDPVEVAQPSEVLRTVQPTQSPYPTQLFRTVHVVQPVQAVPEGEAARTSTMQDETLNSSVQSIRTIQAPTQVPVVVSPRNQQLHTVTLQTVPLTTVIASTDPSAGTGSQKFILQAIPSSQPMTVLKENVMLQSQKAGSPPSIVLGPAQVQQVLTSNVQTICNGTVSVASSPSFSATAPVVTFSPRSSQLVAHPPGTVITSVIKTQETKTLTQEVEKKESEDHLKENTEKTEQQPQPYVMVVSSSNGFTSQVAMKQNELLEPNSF
CRX, sequence (O43186 whole entry): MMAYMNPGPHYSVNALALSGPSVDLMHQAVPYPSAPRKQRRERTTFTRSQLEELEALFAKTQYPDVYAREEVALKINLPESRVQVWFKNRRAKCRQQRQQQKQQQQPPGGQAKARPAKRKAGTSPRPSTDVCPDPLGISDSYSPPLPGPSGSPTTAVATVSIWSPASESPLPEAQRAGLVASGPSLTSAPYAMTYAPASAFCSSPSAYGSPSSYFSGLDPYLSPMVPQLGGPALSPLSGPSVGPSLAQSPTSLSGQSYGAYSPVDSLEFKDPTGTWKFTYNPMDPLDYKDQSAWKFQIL
ETV5, sequence (P41161 whole entry): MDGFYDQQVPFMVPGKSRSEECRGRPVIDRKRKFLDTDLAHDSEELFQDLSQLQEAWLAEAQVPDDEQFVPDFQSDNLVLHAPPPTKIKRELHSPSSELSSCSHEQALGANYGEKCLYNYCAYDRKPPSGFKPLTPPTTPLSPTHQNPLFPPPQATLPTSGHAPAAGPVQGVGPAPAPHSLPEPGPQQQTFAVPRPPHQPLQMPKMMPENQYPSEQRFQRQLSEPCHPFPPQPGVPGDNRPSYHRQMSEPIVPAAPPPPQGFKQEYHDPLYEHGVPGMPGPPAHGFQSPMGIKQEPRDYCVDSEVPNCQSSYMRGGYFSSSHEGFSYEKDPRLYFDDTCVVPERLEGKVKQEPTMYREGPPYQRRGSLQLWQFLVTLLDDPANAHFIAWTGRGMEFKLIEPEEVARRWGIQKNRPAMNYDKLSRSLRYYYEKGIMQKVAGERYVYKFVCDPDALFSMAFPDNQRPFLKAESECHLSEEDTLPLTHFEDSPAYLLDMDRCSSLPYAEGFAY
ETV1, sequence (P50549 whole entry): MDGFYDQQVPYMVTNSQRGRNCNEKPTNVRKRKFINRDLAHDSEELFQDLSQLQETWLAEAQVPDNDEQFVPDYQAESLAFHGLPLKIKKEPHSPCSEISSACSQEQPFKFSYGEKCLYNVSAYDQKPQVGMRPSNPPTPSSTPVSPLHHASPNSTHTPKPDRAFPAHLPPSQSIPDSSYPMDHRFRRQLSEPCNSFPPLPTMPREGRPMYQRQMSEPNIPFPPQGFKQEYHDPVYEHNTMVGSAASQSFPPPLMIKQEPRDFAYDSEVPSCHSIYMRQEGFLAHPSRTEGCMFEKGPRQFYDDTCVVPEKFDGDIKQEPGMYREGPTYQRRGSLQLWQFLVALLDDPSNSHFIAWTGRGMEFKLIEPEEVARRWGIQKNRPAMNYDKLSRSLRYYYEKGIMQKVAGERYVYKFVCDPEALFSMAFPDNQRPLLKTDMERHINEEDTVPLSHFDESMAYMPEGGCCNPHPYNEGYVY
ELF4, sequence (Q99607 whole entry): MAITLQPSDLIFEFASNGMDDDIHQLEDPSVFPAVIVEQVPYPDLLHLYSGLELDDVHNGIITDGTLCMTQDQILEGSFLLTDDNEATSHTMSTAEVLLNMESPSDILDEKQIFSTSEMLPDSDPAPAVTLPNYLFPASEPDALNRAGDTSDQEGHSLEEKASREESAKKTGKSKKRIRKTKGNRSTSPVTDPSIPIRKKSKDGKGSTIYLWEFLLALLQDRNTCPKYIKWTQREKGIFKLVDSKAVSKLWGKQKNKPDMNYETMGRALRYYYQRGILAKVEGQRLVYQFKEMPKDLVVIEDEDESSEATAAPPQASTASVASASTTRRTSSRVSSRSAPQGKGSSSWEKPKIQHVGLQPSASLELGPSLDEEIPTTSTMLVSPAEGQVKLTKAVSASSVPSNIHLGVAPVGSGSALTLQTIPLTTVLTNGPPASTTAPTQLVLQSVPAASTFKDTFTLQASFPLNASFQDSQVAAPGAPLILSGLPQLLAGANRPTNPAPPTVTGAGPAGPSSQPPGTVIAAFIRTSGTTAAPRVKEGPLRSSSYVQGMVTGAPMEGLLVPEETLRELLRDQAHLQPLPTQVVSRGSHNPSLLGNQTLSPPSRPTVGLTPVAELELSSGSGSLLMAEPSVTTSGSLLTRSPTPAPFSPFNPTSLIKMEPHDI

| Sequence | binding signal [1] | binding signal [2] | binding signal [3] | binding signal [4] | binding signal [5] | binding signal [6] | binding signal [7] | binding signal [8] | binding signal [9] | binding signal [10] | binding signal [11] | binding signal [12] | binding signal [13] | binding signal [14] | binding signal [15] | binding signal [16] | binding signal [17] | binding signal [18] |
| --- | --- | --- | --- | --- | --- | --- | --- | --- | --- | --- | --- | --- | --- | --- | --- | --- | --- | --- |
| TGCTGA | 1.11 fold enrichment (6-mer frequency, TF over GST control) | 1.03 fold enrichment (6-mer frequency, TF over GST control) | 1.07 fold enrichment (6-mer frequency, TF over GST control) | 1.01 fold enrichment (6-mer frequency, TF over GST control) | 1.07 fold enrichment (6-mer frequency, TF over GST control) | 1.14 fold enrichment (6-mer frequency, TF over GST control) | 1.12 fold enrichment (6-mer frequency, TF over GST control) | 1.01 fold enrichment (6-mer frequency, TF over GST control) | 1.19 fold enrichment (6-mer frequency, TF over GST control) | 1.07 fold enrichment (6-mer frequency, TF over GST control) | 1.18 fold enrichment (6-mer frequency, TF over GST control) | 1.15 fold enrichment (6-mer frequency, TF over GST control) | 1.11 fold enrichment (6-mer frequency, TF over GST control) | 1.15 fold enrichment (6-mer frequency, TF over GST control) | 1.09 fold enrichment (6-mer frequency, TF over GST control) | 1.04 fold enrichment (6-mer frequency, TF over GST control) | 1.12 fold enrichment (6-mer frequency, TF over GST control) | – |
| CCATCA | 1.26 fold enrichment (6-mer frequency, TF over GST control) | 1.21 fold enrichment (6-mer frequency, TF over GST control) | 1.22 fold enrichment (6-mer frequency, TF over GST control) | 1.15 fold enrichment (6-mer frequency, TF over GST control) | 1.29 fold enrichment (6-mer frequency, TF over GST control) | 1.18 fold enrichment (6-mer frequency, TF over GST control) | 1.19 fold enrichment (6-mer frequency, TF over GST control) | 1.17 fold enrichment (6-mer frequency, TF over GST control) | 1.2 fold enrichment (6-mer frequency, TF over GST control) | 1.23 fold enrichment (6-mer frequency, TF over GST control) | 1.09 fold enrichment (6-mer frequency, TF over GST control) | 1.2 fold enrichment (6-mer frequency, TF over GST control) | 1.24 fold enrichment (6-mer frequency, TF over GST control) | 1.11 fold enrichment (6-mer frequency, TF over GST control) | 1.28 fold enrichment (6-mer frequency, TF over GST control) | 1.04 fold enrichment (6-mer frequency, TF over GST control) | 1.13 fold enrichment (6-mer frequency, TF over GST control) | 1.13 fold enrichment (6-mer frequency, TF over GST control) |
